# Efflux pump inh: inhibitors of Candida efflux pumps in yeast, primary screen, S. cerevisiae, Nile Red, multiplex | S. cerevisiae Candida pump triplex | inhibition, % at 10 µM | hit rate 0.44% among 330,000 | AID 485275, 2010;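 active = plate passing quality check with inhibition over a set limit, or well fluorescence over plate mean plus 4 SD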;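 also: Nile Red retained in pooled yeast measured as flow cytometry median fluorescence; 0% = buffer negative control and 100% = Enniatin B positive control; higher means more Nile Red kept so more efflux inhibition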
# NSD2 inh: NSD2 histone methyltransferase inhibitors, primary screen, biochemical, AlphaScreen, single concentration, set 2; Histone-lysine N-methyltransferase NSD2 (Homo sapiens), O96028; NSD2 peptide methylation, 120 min; inhibition, % at 12.5 µM; hit rate 0.54% among 310,000; AID 743445, 2014; in the data active = inhibition above about 50%
# Target sequence (O96028 whole entry, looked up): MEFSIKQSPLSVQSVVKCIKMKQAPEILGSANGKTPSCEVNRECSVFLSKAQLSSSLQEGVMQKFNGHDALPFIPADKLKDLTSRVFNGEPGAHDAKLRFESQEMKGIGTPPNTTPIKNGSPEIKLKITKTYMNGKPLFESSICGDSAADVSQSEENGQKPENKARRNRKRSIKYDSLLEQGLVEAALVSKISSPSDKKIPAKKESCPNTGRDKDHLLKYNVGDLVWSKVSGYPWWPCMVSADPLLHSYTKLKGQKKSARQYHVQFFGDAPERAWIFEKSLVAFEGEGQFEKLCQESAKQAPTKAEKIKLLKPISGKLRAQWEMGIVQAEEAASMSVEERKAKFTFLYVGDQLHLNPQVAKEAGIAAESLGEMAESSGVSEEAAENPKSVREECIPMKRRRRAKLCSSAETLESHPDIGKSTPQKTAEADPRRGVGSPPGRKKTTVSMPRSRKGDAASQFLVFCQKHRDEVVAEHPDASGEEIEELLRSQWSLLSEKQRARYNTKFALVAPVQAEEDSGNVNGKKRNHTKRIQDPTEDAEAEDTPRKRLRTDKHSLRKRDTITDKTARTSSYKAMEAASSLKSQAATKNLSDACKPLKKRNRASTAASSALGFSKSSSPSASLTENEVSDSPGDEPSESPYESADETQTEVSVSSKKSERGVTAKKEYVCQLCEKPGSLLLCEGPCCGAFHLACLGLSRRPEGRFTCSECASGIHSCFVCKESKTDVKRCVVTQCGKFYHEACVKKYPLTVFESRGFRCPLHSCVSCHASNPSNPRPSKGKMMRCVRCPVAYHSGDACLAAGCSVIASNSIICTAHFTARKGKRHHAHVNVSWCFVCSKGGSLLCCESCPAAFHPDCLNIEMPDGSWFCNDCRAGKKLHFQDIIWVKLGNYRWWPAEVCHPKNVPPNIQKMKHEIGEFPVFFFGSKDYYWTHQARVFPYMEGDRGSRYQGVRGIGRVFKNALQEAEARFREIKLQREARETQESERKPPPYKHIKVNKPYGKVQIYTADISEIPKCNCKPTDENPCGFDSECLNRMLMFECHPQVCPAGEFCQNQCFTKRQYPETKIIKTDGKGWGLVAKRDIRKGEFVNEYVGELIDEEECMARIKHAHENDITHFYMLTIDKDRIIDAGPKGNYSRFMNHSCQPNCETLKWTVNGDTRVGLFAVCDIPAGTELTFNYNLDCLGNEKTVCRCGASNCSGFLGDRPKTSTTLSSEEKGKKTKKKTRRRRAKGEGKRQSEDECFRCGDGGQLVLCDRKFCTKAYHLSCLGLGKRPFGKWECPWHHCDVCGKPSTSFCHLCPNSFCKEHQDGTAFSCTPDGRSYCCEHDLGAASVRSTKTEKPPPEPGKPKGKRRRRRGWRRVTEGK
# V-ATPase pHluor: regulators of yeast V-ATPase proton pumping, primary screen, pHLuorin cytosolic pH fluorescence; AID 504577, 2011; response, % at 10 µM; hit rate 0.37% among 350,000; S. cerevisiae; in the data active = response mostly above about 7.3%, no sharp cut-off; inactive = mostly below about 5.4%; also: actives read high
# NPR1 activator: GC-A stimulated cGMP production enhancers – HEK293 GC-A cells, cGMP TR-FRET, EC30 ANP, primary screen | Atrial natriuretic peptide receptor 1 (Homo sapiens), P16066 | 0% at EC30 ANP, 100% saturating ANP | activation, % at 10 µM | hit rate 0.14% among 370,000 | AID 1671463, 2021; in the data active = activation above about 40%
# GC-B act: human GC-B receptor activators, primary screen, HEK293 GC-B cells, cGMP TR-FRET, EC30 CNP; activation, % at 10 µM; AID 1920062, 2024; hit rate 0.11% among 370,000; 0% at EC30 CNP, 100% saturating CNP;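 active = activation at 10 µM reaching about 35% in either raw or pattern-adjusted values, limit read from the data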
# Rce1 inhib: yeast Rce1p protease inhibitors, primary screen, biochemical, fluorescence, cell-free homogeneous. yeast membranes, quenched prenylated peptide cleavage fluorescence. calls only. hit rate 0.27% among 290,000. AID 2563, 2010;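 active = fall in fluorescence gain of 50% or more versus controls, with final raw signal at or below 3038400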;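 also: plate controls were neutral control wells for no effect and wells lacking membranes for full effect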
# Cmpd fluor yeast: counter-screen for efflux pump inhibitors: compound fluorescence | S. cerevisiae AD/pABC3, flow cytometry | fluorescence ratio to DMSO, % at 10 µM | AID 588517 | hit rate 4% among 1,700 | shares compounds with Efflux pump inh;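 active = fluorescence ratio to DMSO above its plate's cutoff, the plate mean ratio plus 5 SD, cut at about 210% in these data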;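 also: unstained yeast with no Nile Red so the signal is compound autofluorescence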
# CaMdr1 efflux inh: inhibitors of Candida albicans Mdr1 efflux, confirmation, flow cytometry, singleplex, Cherry Pick1 set; shares compounds with Efflux pump inh; S. cerevisiae AD/CaMDR1, Nile Red efflux; inhibition, % at 10 µM; hit rate 1% among 1,700; AID 588518, 2011; in the data active = inhibition above about 26%;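 also: 0% = DMSO vehicle and 100% = reference inhibitor; higher means more Nile Red retained so more efflux inhibition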
# CaCdr2 efflux inh: inhibitors of Candida albicans Cdr2 efflux pump, confirmation, S. cerevisiae AD/CaCDR2, flow cytometry, cherry pick 1, singleplex | shares compounds with Efflux pump inh | Nile Red retention | Nile Red retention ratio vs DMSO, % at 10 µM | hit rate 4% among 1,700; in the data active = Nile Red retention ratio vs DMSO above about 190%;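 also: higher ratio means more blocking of Cdr2 efflux of the dye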
# Cdr1 pump inh: inhibitors of Candida albicans Cdr1 efflux pump, confirmation, S. cerevisiae AD/CaCDR1, flow cytometry, cherry pick 1, singleplex; AID 588522, 2011; hit rate 1% among 1,700; Nile Red efflux; inhibition, % at 10 µM; shares compounds with Efflux pump inh;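 active = inhibition above the screen-wide mean plus twice its standard deviation, cut at about 32% in these data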
# Active calls of the source: *; i = inactive; / = not tested or not shown; + = active, no number. In the library only some 1.6% were active in any assay of this set; here they are far more common.
SMILES,Efflux pump inh,NSD2 inh,V-ATPase pHluor,NPR1 activator,GC-B act,Rce1 inhib,Cmpd fluor yeast,CaMdr1 efflux inh,CaCdr2 efflux inh,Cdr1 pump inh
CCOC(=O)c1c(C)[nH]c(C)c1S(=O)(=O)NCc1ccccc1C,0.4*,12.6,-5.5,-4.5,1.6,i,105.0,-0.1,105.7,0.1
NC(=S)N/N=C/c1ccccc1,1.5,32.7,-0.1,2.7,-0.5,i,/,/,/,/
COc1ccc(NC(=O)Nc2cccc3c2O[C@H](CN(C)C(=O)Nc2ccc(OC)cc2)[C@@H](C)CN([C@H](C)CO)C3=O)cc1,-0.2,/,3.1,-1.3,8.2,/,101.1,-0.1,116.5,-0.1
CC1Cc2cc(S(=O)(=O)NCc3ccccc3)ccc2N1C(=O)C1CCC1 (stereo not given),0.0,27.5,3.1,-0.6,3.4,i,100.3,-0.4,105.1,-0.1
Cc1ccc(-n2c(-c3ccc(Br)cc3)c[n+]3c2CCc2ccc4cccnc4c2-3)cc1,1.1*,21.8,9.3,-33.3,-16.9,i,106.8,0.1,+,-0.2
CCc1ccc(-n2c(=O)c3ccccc3n(CC(=O)NCc3ccco3)c2=O)cc1,0.8*,0.0,-2.5,0.4,0.6,i,101.8,-0.2,101.5,-0.1
CCc1ccc(C2C(C(=O)O)c3ccccc3C(=O)N2C)cc1 (stereo not given),1.9*,0.5,0.5,6.2,2.5,i,104.6,-0.1,99.7,0.0
CC(=O)NN1C(=O)/C(=C\c2ccc(O)cc2)SC1=S,0.0,2.6,2.4,-3.5,-1.6,i,/,/,/,/
CC1=C2NC(N)=[N+](CC3CC3)C(Cc3ccccc3)[C@@H]2n2c(=O)n(-c3ccccc3)c(=O)n2C1 (stereo not given in full),/,/,/,-28.0,-25.7,/,/,/,/,/
O=C(OCCN1CCN(C2CN(Cc3cn(Cc4ccccc4Cl)nn3)S(=O)(=O)C2)CC1)c1cc2ccccc2o1 (stereo not given),/,/,/,2.1,-1.8,/,/,/,/,/
O=C(CNC(=O)c1nn(Cc2ccccc2)c(=O)c2ccccc12)Nc1ccc(F)c(F)c1F,0.9*,-1.8,-1.7,-2.1,7.3,/,101.1,-0.2,108.3,0.3
O=C1CCCN1CCCNc1ccc2nnc(CCC(=O)N3CCN(c4ccccc4)CC3)n2n1,1.3*,9.5,0.5,-0.8,-1.2,i,98.9,-0.1,89.9,0.0
Cc1ccc(F)cc1NC(=O)N1CCN(c2ccnc3cc(Cl)ccc23)CC1,-0.2,0.0,3.2,-7.7,-0.8,i,/,/,/,/
COCCCNC(=O)c1cc(Cc2ccccc2)sc1N,/,/,/,4.9,-1.0,/,/,/,/,/
CCCSc1nnc(NC(=O)Nc2ccccc2)s1,15.2*,0.2,-0.2,5.0,4.6,i,113.2,0.3,116.6,0.2
CCSc1cnc(-c2ccccc2)n1CC,0.5*,-2.0,5.2,1.1,0.8,i,86.5,-0.3,98.1,0.0
Cc1[nH][nH]c(=O)c1C(c1ccc(-c2ccc(Cl)c(Cl)c2)o1)c1c(C)[nH][nH]c1=O,-0.1,/,-3.9,-4.7,-0.9,i,/,/,/,/
O=C(NN=Cc1ccc(-c2ccccc2)cc1)c1cc(-c2ccc(Cl)cc2)n[nH]1,/,-21.4,/,2.0,0.0,/,/,/,/,/
Cc1ccc(-n2nc3c(=O)n(CCCC(=O)NCc4ccc(C)o4)nc(C)c3c2C)cc1,0.1,2.1,4.5,-2.9,-4.6,i,103.1,-0.3,98.5,-0.1
COC(=O)C1CN(Cc2cn(CCOC(C)=O)nn2)CCS(=O)(=O)N1Cc1ccc(C)cc1 (stereo not given),/,/,/,4.2,2.6,/,/,/,/,/
Cc1ccc(NC2=NC(c3ccc(F)cc3)n3c(nc(C)cc3=O)N2)c(C)c1 (stereo not given),0.0,0.8,-1.9,16.4,20.2,i,/,/,/,/
CCOc1ccc(S(=O)(=O)N2CCCCCC2)cc1,9.8*,-9.3,8.4,-2.3,2.9,i,107.9,-0.1,99.6,0.0
CCC(Sc1nc2ccccc2[nH]1)C(=O)Nc1ccc(NC(C)=O)cc1 (stereo not given),0.7*,-3.0,-1.3,-0.7,-0.6,i,103.4,-0.3,90.9,-0.1
COc1ccc(C2C(C(=O)N3CCN(C=O)CC3)CC(=O)N2c2ccc(OC)cc2)cc1 (stereo not given),/,-2.4,/,-0.1,-3.6,/,/,/,/,/
O=C1/C(=C/c2cccc(Br)c2)SC(=S)N1/N=C/c1cc([N+](=O)[O-])ccc1O,0.0,/,-2.5,5.9,1.2,i,96.6,0.1,83.1,-0.1
SMILES,Efflux pump inh,NSD2 inh,V-ATPase pHluor,NPR1 activator,GC-B act,Rce1 inhib,Cmpd fluor yeast,CaMdr1 efflux inh,CaCdr2 efflux inh,Cdr1 pump inh
COc1ccc(-c2cn3c(n2)CCC3)cc1,-0.1,1.8,-2.4,0.0,3.2,i,/,/,/,/
COC(=O)c1ccc(N)c(N=CC2=C(O)CC(C)(C)CC2=O)c1,1.7*,9.7,-0.2,9.4,5.7,i,94.8,-0.3,105.1,-0.1
CCC(=O)NC(c1ccco1)c1cc(Cl)c2cccnc2c1O (stereo not given),3.0*,-2.7,-2.0,-5.9,-0.8,i,92.1,-0.1,109.4,0.1
CCN(C(=O)C(C)N1C(=O)/C(=C/c2ccco2)SC1=S)C1CCS(=O)(=O)C1 (stereo not given),0.5,26.2,-3.7,4.9,4.1,i,/,/,/,/
Cn1cccc1CC(=O)NNC(=S)Nc1ccc(F)cc1,-0.3,2.3,-2.5,-1.3,0.3,i,/,/,/,/
CN1CCN(c2cc(-c3ccccc3)nc3cc(-c4ccc(F)cc4)nn23)CC1,0.8,0.6,3.7,-1.1,-7.8,i,/,/,/,/
O=C(Nc1ccc(N2CCN(C(=O)c3ccco3)CC2)c(Cl)c1)c1cc2ccccc2o1,0.3,-6.0,1.6,4.3,7.1,i,/,/,/,/
CCOc1ccccc1NC(=O)Cn1[nH]c(=O)c2ccccc2c1=O,0.0,/,2.1,/,/,i,/,/,/,/
c1ccc(CN(Cc2ccco2)C(c2ccncc2)c2nnnn2C2CCCC2)cc1 (stereo not given),0.6*,2.4,2.9,-2.3,4.9,i,108.3,-0.4,101.5,-0.1
O=C(CSc1nnc(-c2ccc(O)cc2)n1Cc1ccco1)c1cccs1,0.2,1.4,-4.4,-16.0,-21.3,i,/,/,/,/

# Bioassay records from PubChem.
